The campaign covered roughly 1,300 compounds. About 980 (75%) were called active. Inconclusive results (about 4%) are left out. The list shows a part of the results. Values without a mark were called inactive.

In general, inhibition refers to the drop in the measured response relative to a control, in per cent.

Sequence of Sulfhydryl oxidase 1 (Homo sapiens) (O00391 whole entry, looked up): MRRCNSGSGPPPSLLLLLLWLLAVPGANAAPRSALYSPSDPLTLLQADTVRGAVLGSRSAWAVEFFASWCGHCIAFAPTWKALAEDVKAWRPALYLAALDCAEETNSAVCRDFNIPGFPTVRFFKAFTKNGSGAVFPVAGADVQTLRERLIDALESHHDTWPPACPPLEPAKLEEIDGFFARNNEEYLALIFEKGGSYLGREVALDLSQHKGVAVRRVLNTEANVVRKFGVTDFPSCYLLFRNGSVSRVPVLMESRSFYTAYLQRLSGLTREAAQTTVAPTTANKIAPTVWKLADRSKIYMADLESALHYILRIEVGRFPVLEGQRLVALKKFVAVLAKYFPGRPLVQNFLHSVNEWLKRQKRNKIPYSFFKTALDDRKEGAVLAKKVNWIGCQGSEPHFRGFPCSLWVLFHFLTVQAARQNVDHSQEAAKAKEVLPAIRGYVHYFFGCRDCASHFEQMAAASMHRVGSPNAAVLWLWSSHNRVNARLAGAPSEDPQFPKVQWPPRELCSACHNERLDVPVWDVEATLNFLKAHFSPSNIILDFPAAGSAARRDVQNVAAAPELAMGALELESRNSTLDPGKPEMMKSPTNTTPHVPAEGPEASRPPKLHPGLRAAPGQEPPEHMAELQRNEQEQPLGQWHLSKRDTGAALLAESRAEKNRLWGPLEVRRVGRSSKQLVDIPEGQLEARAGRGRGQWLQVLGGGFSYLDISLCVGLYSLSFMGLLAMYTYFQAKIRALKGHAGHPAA

This assay concerns the target Sulfhydryl oxidase 1 (Homo sapiens) (UniProt O00391). In words: QSOX1 enzyme inhibitors, primary screen, biochemical, HyperBlu H2O2 luminescence, HTS (AID 1347420). Also: values above 100% were filed as inconclusive. The conditions noted are these: recombinant QSOX1, HyperBlu H2O2 luminescence, at 12.5 µM, active compounds read high; active = any value above zero unless noted.
Regarding `C[C@H]1C2Cc3ccc(O)cc3C1(C)CCN2CC1CC1` (stereo partly drawn), the inhibition was 26.8% [setting not given] (active).
In the case of `Nc1ccncc1`, the inhibition was 22.3% [setting not given] (active).
Then `C=CCN1CCC23c4c5ccc(O)c4O[C@H]2C(=O)CC[C@@]3(O)C1C5` (stereo partly drawn), with 19.6% [setting not given] (active).
The figure for `CC[C@@]1(O)C(=O)OCc2c1cc1n(c2=O)Cc2cc3ccccc3nc2-1` is 17.6% [setting not given] (active); for `c1ccc(C2(c3ccccc3)CC2C2=NCCN2)cc1` (stereo not drawn) it is 6.4% (active); for `CCCN1CCO[C@@H]2c3cc(O)ccc3OC[C@H]21` it is 27.5% (active).
Then `NC(CCCCCP(=O)(O)O)C(=O)O` (stereo not drawn), with -4.7%; and `C=C(C)[C@H]1CN[C@H](C(=O)O)[C@H]1CC(=O)O`, with 5.8% (active); and `CNCCc1ccc(O)c(O)c1`, with 50.2% (active).
In the case of `O=C(O)Cc1cnc[nH]1`, the inhibition was 5.5% (active).
As to `CCCN(CCC)C1Cc2cc(OC)c(OC)cc2C1`, the inhibition was 3.2% (active).
The figure for `CC(C)NC(C)Cc1ccc(I)cc1` (stereo not drawn) is 19.1% [setting not given] (active).
The figure for `O=C1C=CC(=O)C=C1` is 16.8% (active); for `OCc1cnc[nH]1` it is 3.5% (active).
`CCCCc1ccc(C(=O)O)nc1`: the inhibition was 5.9% (active).
The figure for `NCCc1c[nH]c2ccccc12` is 1.9% [setting not given] (active); for `COc1ccc2c(c1)C13CCCCC1C(C2)N(C)CC3` (stereo not drawn) it is 11.3% [setting not given] (active); for `COc1ccc(CNC(=O)/C=C/c2ccc3[nH]cc(CCN(C)C)c3c2)cc1` it is 4.8% [setting not given] (active).
The figure for `CCCCC/C=C\C/C=C\C/C=C\C/C=C\CCCC(=O)NCC(=O)O` is 3.4% (active).
The figure for `Cn1c(CCCC(=O)O)nc2cc(N(CCCl)CCCl)ccc21` is 87% (active); for `C=CCN1CC[C@]23CCCCC2[C@H]1Cc1ccc(O)cc13` (stereo partly drawn) it is 6% [setting not given] (active).
As to `CCCN1CCC[C@@H](c2cccc(O)c2)C1`, the inhibition is 25.8% (active).
Then `CC(CCc1ccccc1)NC(C)C(O)c1ccc(O)cc1` (stereo not drawn), with 28.5% (active); and `O=C1CC[C@@]2(O)C3Cc4ccc(O)c5c4C2(CCN3CC2CC2)[C@H]1O5` (stereo partly drawn), with 16.8% [setting not given] (active).
The figure for `Oc1ccc2c3c1O[C@H]1c4oc5ccccc5c4C[C@@]4(O)C(C2)N(CC2CC2)CCC314` (stereo partly drawn) is 18.4% [setting not given] (active).
Then `NC(=O)c1cc(N2CC2)c([N+](=O)[O-])cc1[N+](=O)[O-]`, with 15.2% (active).
On to `C=CCN1C[C@@H](C)N([C@H](c2ccc(C(=O)N(CC)CC)cc2)c2cccc(OC)c2)C[C@@H]1C`, for which the inhibition is 7.5% (active).
Then `O=C(CCCN1CCC2(CC1)C(=O)NCN2c1ccccc1)c1ccc(F)cc1`, with 7.6% [setting not given] (active).
The figure for `CC1(C(=O)O)C2CCC(O2)C1(C)C(=O)O` (stereo not drawn) is -0.6%; for `NC(Cn1oc(=O)[nH]c1=O)C(=O)O` (stereo not drawn) it is -10.8%; for `C#CCOC(=O)C1=CCCN(C)C1` it is 17.9% (active).
Then `CCN(CCCl)Cc1ccccc1Br`, with 18% (active); and `COc1ccc2[nH]c3c(c2c1)CCNC3`, with 40.5% (active); and `CC(C)NP(=O)(NC(C)C)OP(=O)(NC(C)C)NC(C)C`, with -1.6%.
For `Cc1cccc(C)c1NC1=NCCCS1`, the inhibition is 12.9% [setting not given] (active).
The figure for `CC(Cc1ccc(O)cc1)NCC(O)c1cc(O)cc(O)c1` (stereo not drawn) is 15% [setting not given] (active).
For the molecule `CC(C)N(CCC(C(N)=O)(c1ccccc1)c1ccccn1)C(C)C` (stereo not drawn), the inhibition is 39.4% [setting not given] (active).
The figure for `CCCN(CCC)[C@@H]1CCc2cccc(O)c2C1` is 2.9% (active).
Then `O=c1[nH]oc2c1CCNC2`, with 8.4% (active); and `CN1C[C@H](CNC(=O)OCc2ccccc2)C[C@@H]2c3cccc4c3c(cn4C)C[C@H]21`, with 6.1% [setting not given] (active); and `NCCc1ccc(O)cc1`, with 14.4% [setting not given] (active).
The figure for `NC(=O)CN1CCCC1=O` is 1% [setting not given] (active).
For the molecule `O=C(O)[C@@H]1CCN1`, the inhibition is 18.9% (active).
The figure for `Fc1ccc(C(OCCN2CCN(CCCc3ccccc3)CC2)c2ccc(F)cc2)cc1` is 14.6% (active); for `CCCN1CCC[C@@H]2Cc3nc(N)ncc3C[C@H]21` it is 14.3% (active); for `O=[N+]([O-])/C=C/c1ccc2c(c1)OCO2` it is 19.2% (active).
The figure for `Clc1cc(I)cc(Cl)c1NC1=NCCN1` is 3.8% (active).
The figure for `Clc1cnc(Oc2ccc(Oc3ncc(Cl)cc3Cl)cc2)c(Cl)c1` is 10.6% [setting not given] (active); for `CC[C@@H](C(N)=O)N1CCCC1=O` it is 12.2% [setting not given] (active).
As to `Cc1c2ccncc2c(C)c2c1[nH]c1ccccc12`, the inhibition was 78.9% [setting not given] (active).
The figure for `CS(=N)(=O)CC[C@H](N)C(=O)O` (stereo partly drawn) is -10.8%; for `C/C=C(/C)C(=O)O[C@H]1C(C)=C2[C@H]([C@@H]1OC(=O)CCCCCCC)[C@@](C)(OC(C)=O)C[C@H](OC(=O)CCC)[C@@]1(O)[C@H]2OC(=O)[C@@]1(C)O` it is -2.4%.
The figure for `CC[C@@H](CO)NC(=O)[C@@H]1C=C2c3cccc4[nH]cc(c34)C[C@H]2N(C)C1` is 24.7% [setting not given] (active); for `CNc1ccc2oc(C[C@H]3O[C@@]4(CC[C@H]3C)O[C@H]([C@H](C)C(=O)c3ccc[nH]3)[C@H](C)C[C@H]4C)nc2c1C(=O)O` it is 30.5% [setting not given] (active).
The figure for `CC(=O)OCC1=C(C(=O)O)N2C(=O)[C@@H](NC(=O)CCC[C@@H](N)C(=O)O)[C@H]2SC1` is -10.7%; for `NCc1cc(=O)[nH]o1` it is 10.1% (active).
On to `CN1CC[C@@]2(C)c3cc(O)ccc3N(C)C12` (stereo partly drawn), for which the inhibition was 52.2% (active).
Take `O=C1/C(=C/c2ccccc2)C[C@@]2(O)[C@H]3Cc4ccc(O)c5c4[C@@]2(CCN3CC2CC2)[C@H]1O5`: the inhibition was 32.8% [setting not given] (active).
The figure for `NC(N)=NOCC[C@H](N)C(=O)O` is -0.8% [setting not given]; for `CC(C)(C)NCC(O)c1ccccc1Cl` (stereo not drawn) it is 6.8% (active).
The figure for `NNC(=O)c1ccc(O)cc1` is 3.3% (active).
The figure for `CN1CCC(c2c[nH]c3ccc(O)cc23)CC1` is 84% (active); for `NC(CCP(=O)(O)O)C(=O)O` (stereo not drawn) it is 12.3% (active); for `NC(Cc1cc(O)c(O)cc1O)C(=O)O` (stereo not drawn) it is 30.1% (active).
Consider `OC1CCCCC1N1CCC(c2ccccc2)CC1` (stereo not drawn), for which the inhibition was 6.2% [setting not given] (active).
Turning to `COc1ccc2c(c1O)-c1cccc3c1[C@@H](C2)N(C)CC3`, the inhibition was 39% (active).
For the molecule `CC(C)(O)[C@@H]1[C@H]2OC(=O)[C@@H]1[C@]1(O)C[C@H]3O[C@]34C(=O)O[C@H]2[C@]14C` (tested in a mixture with another compound), the inhibition was 14.8% (active).
As to `NCC(CC(=O)O)c1ccc(Cl)cc1` (stereo not drawn), the inhibition was 0% [setting not given].
The figure for `CC1=NN=C(c2ccc(N)cc2)c2cc3c(cc2C1)OCO3` is 11% (active); for `CC(C)[C@H]1CN[C@H](C(=O)O)[C@H]1CC(=O)O` it is 23.9% (active); for `CC(N)Cc1c[nH]c2ccc(OCc3cccs3)cc12` (stereo not drawn) it is -4.1% [setting not given].
The figure for `C=CCN(C1=NCCN1)c1c(Cl)cccc1Cl` is 9.6% (active).
Then `CNCC(O)c1ccc(O)cc1` (stereo not drawn), with 11.4% [setting not given] (active); and `NC1CCc2cc(O)c(O)cc2C1` (stereo not drawn), with 60.4% (active); and `c1ccc(CCCN2CCN(CCOC(c3ccccc3)c3ccccc3)CC2)cc1`, with -3%.
Take `N[C@@H](CCl)C(=O)O`: the inhibition was 8.8% (active).
Turning to `COC(=O)[C@@H](N)CCCN=C(N)N[N+](=O)[O-]`, the inhibition is -8.2%.
Then `Clc1ccc(N2CC3CCC(C2)N3)nn1`, with 25.6% (active); and `COc1cc(C(O)CN)ccc1O` (stereo not drawn), with 20.7% (active).
Then `NC(C(=O)O)c1cc(=O)[nH]o1` (stereo not drawn), with 4.7% (active); and `O=S1(=O)N(CCN2CC=C(c3c[nH]c4cc(F)ccc34)CC2)c2cccc3c2N1CCC3`, with 25.1% (active); and `NC(N)=Nc1ccc2[nH]c3c(c2c1)C[C@@]1(O)[C@H]2Cc4ccc(O)c5c4[C@@]1(CCN2CC1CC1)[C@H]3O5`, with 18.5% [setting not given] (active).
The figure for `Cc1ncsc1CCCl` is 12.9% (active).
With `NCCc1ccc(S(=O)(=O)F)cc1`, the inhibition was 22.8% (active).
The figure for `O=[N+]([O-])c1cc(O)c(O)c([N+](=O)[O-])c1` is 84.7% (active).
Then `CC12NC(Cc3ccccc31)c1ccccc12` (stereo not drawn), with 3.8% [setting not given] (active); and `Cc1nccc2c1[nH]c1ccccc12`, with 8.6% [setting not given] (active); and `C[C@]12CCC3C(CC[C@H]4C[C@H](O)CC[C@]34C)C1CC[C@@H]2C(=O)CO` (stereo partly drawn), with 5.6% (active).
The figure for `CC(=O)[C@H]1CC[C@H]2[C@@H]3CC[C@H]4C[C@](C)(O)CC[C@]4(C)[C@H]3CC[C@]12C` is 11.6% [setting not given] (active); for `CC(N)c1cccc(Cl)c1Cl` (stereo not drawn) it is -1%; for `CCCN(CCC)[C@H]1CCc2c(F)ccc(O)c2C1` it is 17.9% (active).
Regarding `Cc1ccc(S(=O)(=O)N[C@@H](CCCCN)C(=O)CCl)cc1`, the inhibition is 11.5% (active).
`CC(N)[C@H](O)c1ccc(O)c(O)c1` (stereo partly drawn): the inhibition is 57.3% [setting not given] (active).
